Experimental data as given in ChEMBL document CHEMBL4513216, “Probing the Open Global Health Chemical Diversity Library for Multistage-Active Starting Points for Next-Generation Antimalarials” (ACS Infect Dis, 2020).
In all, about 68,000 compounds went through this assay and about 2,700 (4%) showed an effect of 50% or more. What follows is part of a selection rich in strong results, with near analogues and random picks from the rest.

System: Plasmodium berghei
Assay: Screen against P. berghei liver stage (PbLuc), transformed with Luciferase, at 2uM
Assay type: functional, HepG2
Settings: tested at 2 uM

Compound | INHIBITION [%]
CNc1cncc(C2CCN(C(=O)c3cnco3)CC2)n1 | 56.93
CS(=O)(=O)Cc1cc(Cl)c2c(c1)OCCCO2 | 45.82
CCc1cc(=O)n(CC(=O)NCC2CCCO2)c(-c2cccc(F)c2)n1 (stereo unspecified) | 23.65
Cc1sc(-n2cnnn2)c(C(=O)NC(C)C)c1C | -21.53
CCOC(=O)N1CCN(c2nc(NCCCO)c3ccccc3n2)CC1 | 7.14
CC(C)(C(=O)NCC(=O)N1CCCC1)c1ccccc1F | 5.47
CSc1ccc(NC(=O)Cc2cccc(O)c2)nc1 | 55.36
COc1ccc(CN2CCC(O)(CN3CCCCC3)C2)c(C)c1 (stereo unspecified) | -1.21
Cc1nc(N2CCN(C)CC2)ncc1C(=O)N1CCCCCC1 | -15.75
Cc1occc1C(=O)N1CCCS1(=O)=O | 29.41
CC(=O)N(C)C1CCN(c2ncc3c(n2)CCN3c2ccccc2)C1 (stereo unspecified) | -13.72
CCc1nc(CN2CCCN(C(=O)c3cccn3C)CC2)cs1 | -18.39
O=C(c1cc(CC2(NCc3ccccc3)COC2)no1)N1CCCCC1 | 56.76
CCn1ccnc1CN1CCCC1c1c(C)nn(C)c1OC (stereo unspecified) | -69.19
COCC(C)Nc1ccc(-c2nc(Cc3ccc(F)cc3)no2)cn1 (stereo unspecified) | 31.51
Cn1c(C2CC2)nc2c1CCN(Cc1nc3ccccc3s1)C2 | 14.59
O=C(C1CC1)N(Cc1ccc2cc[nH]c2c1)C1CC1 | 11.43
Cc1[nH]/c(=N\C(=O)c2csc(NC3CCCC3)n2)sc1C | 34.93
CC(C)(CN1CCOCC1)CN1CCC(Cc2cccc(CO)c2)C1 (stereo unspecified) | -7.7
COCc1noc(CN2CC(Cc3ccccc3)CC2=O)n1 (stereo unspecified) | 14.12
CCCn1nccc1C(=O)Nc1nc(C)c(C)s1 | -44.44
c1csc(-c2nc(CN3CCOC(Cn4cccn4)C3)co2)c1 (stereo unspecified) | -25.44

Compound | INHIBITION [%]
O=C(c1c[nH]cn1)N1CCC(F)(F)C2(CCN(c3ncccn3)C2)C1 (stereo unspecified) | 38
CCC(=O)N1CCCC(c2cc(Nc3ncccn3)nc(C)n2)C1 (stereo unspecified) | 11.08
COC[C@@]12CCC[C@@H]1CN(C(=O)Cc1ccco1)C2 | 53.08
CC(CNC1CCN(Cc2ccncc2)CC1)c1ccc(F)cc1F (stereo unspecified) | 26.99
Cc1ccccc1C(C)NC(=O)c1ccc(=O)n(C)c1 (stereo unspecified) | 64.9
COc1cccc([C@@H]2CN(C(=O)c3ccc(C)cc3O)C[C@H]2C(=O)O)c1 | 10.1
Cc1cccc(NC(=O)c2cccc(OCc3nnnn3C)c2)n1 | -85.14
COc1ccc(C(=O)NCCCNc2ncccn2)cc1F | 5.28
CC(=O)N1CCC(CCNC(C)c2cc(C)cc(C)c2)CC1 (stereo unspecified) | 8.03
Cc1cc(C(=O)N2CCCC2)ccc1NCc1nc(CC(C)C)no1 | 58.05
O=C(Cc1nc(-c2ccncc2)n[nH]1)NCCCN1CCOCC1 | 15.46
Cc1cc(C(=O)N2CC[C@@H]3CN(C)S(=O)(=O)[C@@H]3CC2)no1 | -27.81
Cc1cnc2c(S(=O)(=O)NCC3CC3)cccc2c1 | 51.94
CCc1n[nH]c(C2CN(C(=O)CCc3cscn3)CCO2)n1 (stereo unspecified) | 12.81
Cc1cnc2c(c1NCc1cccnc1)c(=O)n(C)c(=O)n2C | 63.23
O=C(N1CCOCC1)N1CCc2ncnc(NC3CCC3)c2CC1 | 24.36
Cc1ocnc1C(=O)N(C)[C@@H]1CC[C@@H](n2ccnc2C)[C@@H]1O | -12.75
O=C(c1cnc(C2CC2)nc1O)N1CCN(Cc2ccccc2F)CC1 | 15.34
Cc1noc(C)c1CNc1ccc2nc(C3CC3)sc2c1 | 25.21
COc1ccnc(N(C)Cc2csc(C)n2)n1 | -21.99
CS(=O)(=O)N1CCC2(CC1)CC(NCc1ccco1)c1ccccc12 (stereo unspecified) | -9.53
Cc1cc(CNc2ccnn2C)ccc1-n1cncn1 | 14.93

Compound | INHIBITION [%]
O=C(NC1CCCN(c2ccccc2Cl)C1)c1c[nH]nn1 (stereo unspecified) | 55.18
Cc1nc(CNC(=O)NC2CCN(c3ncccn3)CC2)cs1 | 56.78
Cc1nn(C)c(N2CCOCC2)c1CNC1CCN(C2CC2)CC1 | 24.65
O=C1OC2(CCN(C3CCCOC3)CC2)CN1CCc1ccccc1 (stereo unspecified) | -1.27
CC(C)NC(=O)N1CCOC2(CNC2)C1 | 44.13
O=C(NC1CCN(C2CC2)CC1)c1cc(Cl)ccc1-n1cnnn1 | 19.04
Cn1cc2c(n1)C(CNC1CCOCC1)OCC2 (stereo unspecified) | -10.78
CN(C)S(=O)(=O)N1CCC(Oc2cccnn2)CC1 | 20.38
CCc1noc(C)c1C(=O)N1CCCCC1Cn1cc(C)cn1 (stereo unspecified) | -11.2
CSc1cc2c(cc1NC(=O)N(C)Cc1ccncc1)OCCO2 | -10.36
CCn1cnnc1C1CCN(C(=O)c2cccc(C)c2C)CC1 | 1.02
c1ccc(CO[C@@H]2CO[C@@]3(CCN(Cc4ccccn4)C3)C2)nc1 | 40.25
CC(C)c1nnc2n1CCN(C(=O)c1ccc(CN(C)C)cc1)C2 | 50.72
CC(C)N(CC(N)=O)C(=O)c1cnc(-c2ccc3c(c2)OCO3)s1 | 75.8
c1cncc(CN2CCC(c3ccc4c(c3)OCO4)CC2)c1 | 17.24
CSC1=Nc2c(cnn2-c2cccc(Cl)c2)C2=NCCCN12 | 18.15
CCn1nccc1S(=O)(=O)N1CCC2(CCCN(C(C)C)C2=O)C1 (stereo unspecified) | 17.2
O=C(c1n[nH]c(=O)c2ccccc12)N1CCC(O)(CN2CCOCC2)C1 (stereo unspecified) | -28.4
CCOC(=O)c1n[nH]cc1CN1CCOC(Cc2ccc(F)cc2)C1 (stereo unspecified) | -142.94
Cc1cc2ccccc2n1CCC(=O)NCCS(C)(=O)=O | -67.22
Cn1ccnc1CCNS(=O)(=O)c1ccc(Br)cc1 | -16.21
Cc1ccc(-c2nc(C3CCN(C(=O)c4ccnn4C)CC3)no2)cn1 | 10.65

Compound | INHIBITION [%]
COc1ccc2c(c1)CCCN(C(C)C(=O)NC(C)C)C2 (stereo unspecified) | 47.68
Cc1oc(-c2ccco2)nc1CN1CCCC(Cn2cncn2)C1 (stereo unspecified) | 43.7
Cc1nc(CO[C@H]2CN(Cc3cccs3)[C@@H]3COC[C@H]23)cs1 | 56.76
C1CCC(c2nnc3sc(C4CCOC4)nn23)C1 (stereo unspecified) | 4.12
Cn1c(CNc2c(F)cccc2-n2cccn2)cc(=O)n(C)c1=O | 32.14
CSCCC(=O)NS(=O)(=O)c1ccc2c(c1)OCCO2 | -14.75
O=C(CCC1CCCC1)N1CCCC(c2ncc3c(n2)CCNC3)C1 (stereo unspecified) | 24.89
Cc1cn2c(=O)c(-c3ccnc(N(C)C4CCCCC4)n3)cnc2s1 | -35.83
CNC(=O)CC1CCN(C(=O)NCc2coc3ccccc23)CC1 | 53.81
COc1ccc(C)cc1CC(=O)NS(=O)(=O)c1ccc(C(N)=O)cc1 | 43.75
COC1CCN(S(=O)(=O)N2CCCC(c3cccc(C(=O)O)c3)C2)CC1 (stereo unspecified) | 57.59
Cc1cc(C(F)(F)F)nc(CNC(=O)CCC2CCCCN2C)n1 (stereo unspecified) | 54.77
Cc1c(C(=O)N2CC(=O)N(C)C2)nnn1-c1cccc2cccnc12 | 57.5
CN(Cc1ccccc1F)C(=O)CS(=O)(=O)Cc1ccc(Cl)c(Cl)c1 | -10.5
Cc1cc(C)n(C2CN(CC(O)COc3ccc(F)cc3)C2)n1 (stereo unspecified) | 12.31
Cn1cc(CNC2CCCN(Cc3noc(C4CC4)n3)C2)cn1 (stereo unspecified) | 2.08
CCOc1ccc(Br)cc1-c1cc(N)[nH]n1 | 9.66
CCc1nccn1C1CCCN(C(=O)c2csc(COC)n2)C1 (stereo unspecified) | 24.15
CSc1ccc(C(=O)C2CCCN(C(=O)CCn3cnnn3)C2)cc1 (stereo unspecified) | 35.13
COc1ccc(F)c(CN2CCC(c3cc(O)nc(C)n3)C2)c1 (stereo unspecified) | 25.87
Cc1nn2cccnc2c1C(=O)N1CCCC(n2cccn2)C1 (stereo unspecified) | -21.72
Cc1nc(CN2CCN(C(=O)CCc3ccco3)CC2)cs1 | 60.09

Compound | INHIBITION [%]
CC(C)(C)c1n[nH]c(C2CN(C(=O)CCC3CC3)CCO2)n1 (stereo unspecified) | 60.31
Cc1occc1C(=O)N1CCC2(CCCN(c3ncc(F)cn3)C2)C1 (stereo unspecified) | -13.37
CNC(=O)c1cc2c(nc1NCC(C)C)CCN(CC1CC1)CC2 | 57.85
Cc1cnc2c(c1NCc1ccc(F)cc1)c(=O)n(C)c(=O)n2C | -5.61
O=C(Cc1ccccc1)C1CCCN(Cc2cncn2C2CCCC2)C1 (stereo unspecified) | 19.75
Cc1nc(CN2CCC3(CC2)CC(=O)N(C)c2ccccc23)cs1 | 9.8
CC(=O)NCCNC(=O)NCCCc1cccc(F)c1 | 31.55
O=S(=O)(NCC1(O)CCOCC1)c1c(F)cccc1F | 43.15
c1cc(CN2CCCCC2c2ccc(Nc3cnccn3)nc2)ccn1 (stereo unspecified) | 42.53
Cn1cc(C(=O)OCC(N)=O)c(-c2ccc(F)cc2F)n1 | 19.59
Cc1[nH]c2ccc(C(=O)N3C[C@@H](O)[C@H](N4CCOCC4)C3)cc2c1C | 21.97
CCCc1nc(CN(CC)C(=O)c2onc3ccccc23)no1 | -12.7
COc1cccc(C(=O)N2CCN(CC(O)c3ccccc3)CC2)c1 (stereo unspecified) | 55.25
Cc1nnc(SCCC(=O)N(C)Cc2ccc(F)cc2F)[nH]1 | 10.05
Cc1nc(COc2ccc(CNCCn3cccn3)cc2)cs1 | 12.01
CCCN1C[C@@H]2CC[C@H]1CN(C(=O)c1ccc(N(C)CCO)cc1)C2 | 6.73
c1ccc(CCCN2CCN(CCn3cncn3)CC2)cc1 | 76.6
Fc1ccccc1CN1CCCN(c2ccc3cc[nH]c3n2)CC1 | -1.87
